In PubChem BioAssay one finds z-score data, which are given here for 36 molecules.

This assay can be described thus: basal MM1S mitochondrial membrane potential changes, profiling panel, cell-based, JC-1 fluorescence, 24 h, 100 nL compound (AID 1170). Also: test concentration not given here. To be noted: higher = more signal.
The molecule `O=C1C2C=CC(C(O)Cc3ccccc3)N(n3cnnc3)C2C(=O)N1Cc1ccccc1` (stereo unspecified) showed a z-score of 1.24. The figure for `Cc1ccc(S[C@]2(C(=O)NCCCN(C)C)CC(=O)N(Cc3ccccc3C(F)(F)F)[C@@H]2c2ccc(CO)cc2)cc1` is 0.427. With `COc1cc(C(O)C2C=CC3C(=O)NC(=O)C3N2Nc2ccccn2)cc(OC)c1OC` (stereo unspecified), the z-score is -0.0424. `C=CCNC(=O)[C@H]1[C@@H]2C(=O)O[C@@H](c3ccccc3)[C@@H](c3ccccc3)N2[C@@H](c2ccccc2OCCO)[C@]12C(=O)Nc1ccc(C#CCC(C(=O)OC)C(=O)OC)cc12` returned a z-score of -2.23. For the molecule `COCCOC(=O)N1C(=O)[C@@]2(c3cc(C#CCNC(N)=O)ccc31)[C@H](C(=O)N1CCN(c3ncccn3)CC1)[C@H]1C(=O)O[C@H](c3ccccc3)[C@H](c3ccccc3)N1[C@@H]2c1ccc(OCCO)cc1`, the z-score is -1.51. Molecule `CCOC(=O)C[C@H]1[C@H](OC(=O)c2ccc(C(=O)c3ccccc3)cc2)[C@@H](NC(=O)c2ccc3ccccc3c2)c2cc(OCCCO)ccc2N1C(=O)Cc1ccc(OC)cc1` came in with a z-score of -0.51.

For `C[C@H]1NC(=O)[C@@]23C(=O)N[C@@H](Cc4ccccc4)C2[C@H](C)[C@@]2(C)O[C@H]2C3/C=C/C/C=C\CNC(=O)[C@@H]2CCCN2C1=O` (stereo partly specified), the z-score was -0.507.

`C=C(CCCC)/C(=C/C[C@@H](OC(=O)c1ccncc1)c1ccc(OCCO)cc1)c1cc(C(=O)OC)ccc1OC`: the z-score is -0.969. `CN1C(=O)C2C=CC(C(O)c3ccc([N+](=O)[O-])cc3)N(N3CCCCC3)C2C1=O` (stereo unspecified) yielded a z-score of 0.134. `CC(C)C(=C=CC[C@H](O)c1ccc(OCCO)cc1)CCO`: the z-score is -0.0147. As to `C[C@H]1C2[C@H](Cc3ccccc3)NC(=O)[C@]23C(=O)N[C@H](Cc2ccccc2)C(=O)N2CCC[C@H]2C(=O)NC/C=C\C/C=C/C3[C@@H]2O[C@]12C` (stereo partly specified), the z-score was -0.634.

Take `CN(C)CCCCCCNC(=O)[C@H]1C[C@H]2C(=O)N[C@@H](CCCCN)C(=O)N2[C@H]1c1cccc(OCCO)c1`: the z-score came out at 0.358. `C=CCC(OC(C)=O)[C@@H]1[C@@H](N(Cc2cc3ccccc3o2)C(=O)c2cccc3ccccc23)c2cc(OCCCO)ccc2N1C(=O)c1ccc(-c2ccccc2)cc1` (stereo partly specified) yielded a z-score of 0.955. As for `COC(=O)[C@@]1(Cc2ccc(OC)cc2)[C@H]2c3cc(C(=O)N4CCCC4)n(Cc4ccc(O)c(OC)c4)c3C[C@H]2CN1C(=O)c1ccccc1`, the z-score is -0.933. In the case of `COC(=O)[C@@]1(Cc2ccc(OC)cc2)[C@H]2c3cc(C(=O)N4CCCC4)n(Cc4ccc(C)c(F)c4F)c3C[C@H]2CN1C(=O)c1ccccc1`, the z-score was -1.51. The result for `C=CCOC(=O)[C@H]1[C@@H]2C(=O)O[C@@H](c3ccccc3)[C@@H](c3ccccc3)N2[C@@H](c2ccc(OCCOC(=O)[C@@H]3C[C@@H]4C(=O)N[C@@H](CCCCNC(C)=O)C(=O)N4[C@@H]3c3ccc(O)cc3)cc2)[C@]12C(=O)Nc1ccccc12` reads -0.95. `COC(=O)[C@@]1(Cc2ccc(OC)cc2)[C@H]2c3cc(C(=O)N(C)C)n(Cc4ccc(S(C)(=O)=O)cc4)c3C[C@H]2CN1C(=O)c1ccccc1` registered a z-score of -1.11.

`CC(C)=CCN[C@H](CO)c1ccccc1` displayed a z-score of 0.559. On to `COC(=O)[C@@]1(Cc2ccc(F)cc2)[C@H]2c3cc(C(=O)N4CCCC4)n(Cc4ccc(S(C)(=O)=O)cc4)c3C[C@H]2CN1C(=O)c1ccccc1`, for which the z-score is -0.583.

The molecule `COc1ccc(C#Cc2ccc3c(c2)[C@]2(C(=O)N3)[C@H](C(=O)Nc3nc4ccccc4s3)[C@H]3C(=O)O[C@H](c4ccccc4)[C@H](c4ccccc4)N3[C@@H]2c2ccc(O)cc2)cc1` gave a z-score of -1.18. Consider `[N-]=[N+]=Nc1ccccc1[C@H]1OC(c2ccc(OCCCO)cc2)=N[C@@]1(CCS(=O)(=O)c1ccccc1)C(N)=O`, for which the z-score is 0.296. The result for `CC(C)c1ccc(NN2C(C(O)c3ccc(B(O)O)cc3)C=CC3C(=O)N(c4ccccc4)C(=O)C32)cc1` (stereo unspecified) reads 0.00559. The molecule `COC(=O)[C@@]1(Cc2ccc(F)cc2)[C@H]2c3cc(C(=O)N(C)C)n(Cc4ccccc4)c3C[C@H]2CN1C(=O)c1ccccc1` had a z-score of -0.529. Turning to `[N-]=[N+]=Nc1ccccc1[C@@H]1OC(c2ccc(OCCCO)cc2)=N[C@]1(Cc1ccccc1)C(=O)N1CCOCC1`, the z-score was -1.09.

`CN(C)C(=O)[C@]1(Cc2ccccc2N=[N+]=[N-])N=C(c2ccc(OCCCO)cc2)O[C@@H]1c1ccccc1N=[N+]=[N-]` registered a z-score of -1.8. The molecule `CC(C)NC(=O)[C@@]1(c2ccc([N+](=O)[O-])cc2)CC(=O)N(C2CCCCC2)[C@@H]1c1ccc(CO)cc1I` registered a z-score of 0.521. `COCCOC(=O)N1C(=O)[C@@]2(c3cc(C#Cc4ccc(OC)cc4)ccc31)[C@H](c1ccc(OCCO)cc1)N1[C@H](c3ccccc3)[C@H](c3ccccc3)OC(=O)[C@H]1[C@@H]2C(=O)N1CCN(c2ncccn2)CC1` yielded a z-score of -0.857. `CCC[C@@H]1C[C@@]1(CCC)[C@@H](NC(=O)c1ccccc1)c1cccc(Cl)c1` came in with a z-score of -0.0307.

Regarding `[N-]=[N+]=Nc1ccccc1[C@H]1OC(c2ccc(OCCCO)cc2)=N[C@@]1(CCS(=O)(=O)c1ccccc1)C(=O)NCC(O)CO` (stereo partly specified), the z-score is -0.0714.

In turn, `O=C1N[C@@H](Cc2ccccc2)C(=O)N2[C@@H]1C[C@@H](C(=O)O)[C@H]2c1cccc(OCCO)c1` displayed a z-score of -1.19.

For `COc1ccc([Si](C)(C)[C@@H]2[C@@H](CC(=O)N3CCC[C@H]3CO)O[C@]3(C(=O)N(c4ccccc4)c4ccccc43)[C@H]2C)cc1`, the z-score was -0.544.

Turning to `CC(C)N1C(=O)C[C@@](C(=O)NCC(F)(F)F)(c2ccc([N+](=O)[O-])cc2)[C@H]1c1ccc(CO)cc1`, the z-score is -1.51. `CN1C(=O)C2C=CC(C(O)C#Cc3ccccc3)N(N3CCCCC3)C2C1=O` (stereo unspecified) gave a z-score of -0.547. On to `C=C(C)[C@@H]1CC=C(C(O)C2C=CC3C(=O)N(C)C(=O)C3N2Nc2ccccc2)CC1` (stereo partly specified), for which the z-score was -0.0333. `C=CCOC(=O)[C@@H]1[C@H]2C(=O)O[C@H](c3ccccc3)[C@H](c3ccccc3)N2[C@H](c2ccc(OCCOC(=O)[C@@H]3C[C@@H]4C(=O)NCC(=O)N4[C@@H]3c3ccc(O)cc3)cc2)[C@@]12C(=O)Nc1ccc(I)cc12` yielded a z-score of -0.919.

Molecule `COC(=O)[C@@]1(Cc2ccc(OC)cc2)[C@H]2c3cc(C(=O)N(C)C)n(CCc4ccccn4)c3C[C@H]2CN1C(=O)c1ccccc1` yielded a z-score of -1.35.
